{"source": "PubChem BioAssay (Tox21)", "note": "Inconclusive results are not listed. Unmarked numbers belong to inactive results. Calls of active or inactive are those of the source. Calls follow the shape of the dose curve; as a rule, active = well fitted cell-killing curve with a large enough effect in the repeat runs; inconclusive = weak or mixed curves, or effect the other way; inactive = flat fitted curve, though single readings scatter. % is scaled to controls: 0 for no effect and ±100 for the full control effect; potency is read from the fitted curve at half-maximal effect.", "data": [{"experiment": "cAMP Responsive Elements (CRE) small molecule antagonists, cell-based qHTS assay: qHTS cell viability counter screen (AID 2060913); also: nearly all actives have a fitted effect of over 40% in size", "details": "CRE-bla HEK293T viability, CellTiter-Glo luminescence, 5 h; series mostly up to 92.4 µM; viability change, negative = cytotoxic: at the top concentration", "summary_of_the_method": "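CRE-bla HEK293T cells (2,000/well, 18 h) given compound plus NKH477 0.25 uM final for 3 h at 37C; viability counter-screen by CellTiter-Glo luminescence in same wells after 30 min.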", "values": [{"compound": "ClCc1ccccc1Cl", "viability change, negative = cytotoxic": "8.62%"}, {"compound": "CC(O)(CS(=O)(=O)c1ccc(F)cc1)C(=O)Nc1ccc(C#N)c(C(F)(F)F)c1", "note": "(stereo not given)", "viability change, negative = cytotoxic": "0.443% [at 42.5 µM]"}, {"compound": "C[C@H]1[C@H](c2ccc(Cl)cc2)SC(=O)N1C(=O)NC1CCCCC1", "viability change, negative = cytotoxic": "-6.82%"}, {"compound": "NC(=O)CN1CCCC1=O", "Potency": "inactive"}, {"compound": "CCNc1nc(Cl)nc(NC(C)(C)C#N)n1", "Potency": "inactive"}, {"compound": "COCC(=O)N(c1c(C)cccc1C)N1CCOC1=O", "viability change, negative = cytotoxic": "4.55%"}, {"compound": "CC(C)C(C)(N)C#N", "note": "(stereo not given)", "viability change, negative = cytotoxic": "-6.65%"}, {"compound": "[O-][Cl+]O", "viability change, negative = cytotoxic": "1.66%"}, {"compound": "CCOC(=O)c1ccccc1S(=O)(=O)NC(=O)Nc1nc(Cl)cc(OC)n1", "viability change, negative = cytotoxic": "17.9%"}, {"compound": "CNC(=O)/C=C(\\C)OP(=O)(OC)OC", "viability change, negative = cytotoxic": "0.218%"}, {"compound": "OC(c1ccccc1)(c1ccccc1)C1CCNCC1", "viability change, negative = cytotoxic": "0.247% [at 42.5 µM]"}, {"compound": "O=P(O)(Oc1ccccc1)Oc1ccccc1", "viability change, negative = cytotoxic": "4.29%"}, {"compound": "NC(=S)c1c(Cl)cccc1Cl", "viability change, negative = cytotoxic": "0.502%"}, {"compound": "Clc1ccc(C2(Cn3cncn3)CC(Br)CO2)c(Cl)c1", "note": "(stereo not given)", "viability change, negative = cytotoxic": "-7.27%"}, {"compound": "CC(C)N1C(=O)c2ccccc2NS1(=O)=O", "Potency": "inactive"}, {"compound": "CC(C)=CCN1CC[C@@]2(C)c3cc(O)ccc3C[C@@H]1[C@@H]2C", "viability change, negative = cytotoxic": "-7.83%"}, {"compound": "COC(=O)c1ccccc1C(=O)OC", "Potency": "inactive"}, {"compound": "ClC1=C(Cl)C2(Cl)C3C(Cl)C=CC3C1(Cl)C2(Cl)Cl", "note": "(stereo not given)", "Potency": "inactive"}, {"compound": "CCOC(C(=O)OCCN(C)C)(c1ccccc1)c1ccccc1", "viability change, negative = cytotoxic": "-0.504% [at 42.5 µM]"}, {"compound": "COc1ccc(/C(=C/C(=O)N2CCOCC2)c2ccc(Cl)cc2)cc1OC", "viability change, negative = cytotoxic": "-3.16%"}, {"compound": "O=C(CBr)c1ccc(O)cc1", "viability change, negative = cytotoxic": "-2.46%"}, {"compound": "CS(=O)(=O)c1ccc(C(=O)C2C(=O)CCCC2=O)c(Cl)c1COCC(F)(F)F", "viability change, negative = cytotoxic": "10.1%"}, {"compound": "CCOC(=O)C1(c2ccccc2)CCN(CCC(C#N)(c2ccccc2)c2ccccc2)CC1", "viability change, negative = cytotoxic": "-2.58% [at 42.5 µM]"}, {"compound": "Nc1ccccc1Cl", "viability change, negative = cytotoxic": "1.41%"}, {"compound": "OCCSCSCCO", "viability change, negative = cytotoxic": "-0.711%"}, {"compound": "COC(=O)[C@@H](N)CCCN/C(N)=N/[N+](=O)[O-]", "viability change, negative = cytotoxic": "4.59% [at 42.5 µM]"}, {"compound": "CN/C(=N\\[N+](=O)[O-])NCc1cnc(Cl)s1", "viability change, negative = cytotoxic": "-1.35%"}, {"compound": "Nc1cccc(Cl)c1", "Potency": "inactive"}, {"compound": "CC1(C)C(C=C(Cl)Cl)C1C(=O)OC(C#N)c1cccc(Oc2ccccc2)c1", "note": "(stereo not given)", "Potency": "inactive"}, {"compound": "CCCCC1C(=O)NC(=O)N(C2CCCCC2)C1=O", "note": "(stereo not given)", "viability change, negative = cytotoxic": "-1.21% [at 42.5 µM]"}, {"compound": "N[C@@H](Cc1ccc(N(CCCl)CCCl)cc1)C(=O)O", "Potency": "inactive"}, {"compound": "Cc1ccc(N)cc1", "Potency": "inactive"}, {"compound": "CCCCCCCCCCCCCN1CC(C)OC(C)C1", "note": "(stereo not given)", "viability change, negative = cytotoxic": "5.13%"}, {"compound": "O=C(O)c1cc[c]([Hg][Cl])cc1", "viability change, negative = cytotoxic": "-4.96%"}, {"compound": "CC(C)NC(C)C", "Potency": "inactive"}, {"compound": "CCCCCCCCSC(=O)Oc1cc(Cl)nnc1-c1ccccc1", "viability change, negative = cytotoxic": "2.5%"}, {"compound": "CCCCCCCCCCCCCCCCCCn1cc[n+](C)c1", "Potency": "27.1 µM (active)"}, {"compound": "C=CCOCC1CO1", "note": "(stereo not given)", "viability change, negative = cytotoxic": "-0.446%"}, {"compound": "CCCCOC(=O)c1ccccc1C(=O)OCc1ccccc1", "Potency": "inactive"}, {"compound": "O=C(O)C(Cl)Cl", "Potency": "inactive"}]}, {"experiment": "cAMP Responsive Elements (CRE) small molecule agonists, cell-based qHTS assay: qHTS cell viability counter screen (AID 2060914); also: nearly all actives have a fitted effect of over 50% in size", "details": "CRE-bla HEK293T viability, CellTiter-Glo luminescence, 5 h; series mostly up to 92.4 µM; activity change, negative = cytotoxicity: at the top concentration", "summary_of_the_method": "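Cytotoxicity counter screen multiplexed with the CRE-bla reporter assay in HEK 293T cells: 3 h compound exposure at 37 °C, followed by CellTiter-Glo luminescence measured in the same wells.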", "values": [{"compound": "ClCc1ccccc1Cl", "activity change, negative = cytotoxicity": "4.22%"}, {"compound": "CC(O)(CS(=O)(=O)c1ccc(F)cc1)C(=O)Nc1ccc(C#N)c(C(F)(F)F)c1", "note": "(stereo not given)", "activity change, negative = cytotoxicity": "-1.48% [at 42.5 µM]"}, {"compound": "C[C@H]1[C@H](c2ccc(Cl)cc2)SC(=O)N1C(=O)NC1CCCCC1", "activity change, negative = cytotoxicity": "-14.4%"}, {"compound": "NC(=O)CN1CCCC1=O", "Potency": "inactive"}, {"compound": "CCNc1nc(Cl)nc(NC(C)(C)C#N)n1", "Potency": "inactive"}, {"compound": "COCC(=O)N(c1c(C)cccc1C)N1CCOC1=O", "activity change, negative = cytotoxicity": "-1.98%"}, {"compound": "CC(C)C(C)(N)C#N", "note": "(stereo not given)", "activity change, negative = cytotoxicity": "-1.69%"}, {"compound": "[O-][Cl+]O", "activity change, negative = cytotoxicity": "0.106%"}, {"compound": "CCOC(=O)c1ccccc1S(=O)(=O)NC(=O)Nc1nc(Cl)cc(OC)n1", "activity change, negative = cytotoxicity": "-0.591%"}, {"compound": "CNC(=O)/C=C(\\C)OP(=O)(OC)OC", "activity change, negative = cytotoxicity": "15.8%"}, {"compound": "OC(c1ccccc1)(c1ccccc1)C1CCNCC1", "activity change, negative = cytotoxicity": "-8.43% [at 42.5 µM]"}, {"compound": "O=P(O)(Oc1ccccc1)Oc1ccccc1", "activity change, negative = cytotoxicity": "-10.2%"}, {"compound": "NC(=S)c1c(Cl)cccc1Cl", "activity change, negative = cytotoxicity": "1.97%"}, {"compound": "Clc1ccc(C2(Cn3cncn3)CC(Br)CO2)c(Cl)c1", "note": "(stereo not given)", "activity change, negative = cytotoxicity": "-15.3%"}, {"compound": "CC(C)N1C(=O)c2ccccc2NS1(=O)=O", "Potency": "inactive"}, {"compound": "CC(C)=CCN1CC[C@@]2(C)c3cc(O)ccc3C[C@@H]1[C@@H]2C", "activity change, negative = cytotoxicity": "0.368%"}, {"compound": "COC(=O)c1ccccc1C(=O)OC", "Potency": "inactive"}, {"compound": "ClC1=C(Cl)C2(Cl)C3C(Cl)C=CC3C1(Cl)C2(Cl)Cl", "note": "(stereo not given)", "Potency": "inactive"}, {"compound": "CCOC(C(=O)OCCN(C)C)(c1ccccc1)c1ccccc1", "activity change, negative = cytotoxicity": "12.5% [at 42.5 µM]"}, {"compound": "COc1ccc(/C(=C/C(=O)N2CCOCC2)c2ccc(Cl)cc2)cc1OC", "activity change, negative = cytotoxicity": "5.08%"}, {"compound": "O=C(CBr)c1ccc(O)cc1", "activity change, negative = cytotoxicity": "26.3%"}, {"compound": "CS(=O)(=O)c1ccc(C(=O)C2C(=O)CCCC2=O)c(Cl)c1COCC(F)(F)F", "activity change, negative = cytotoxicity": "4.37%"}, {"compound": "CCOC(=O)C1(c2ccccc2)CCN(CCC(C#N)(c2ccccc2)c2ccccc2)CC1", "activity change, negative = cytotoxicity": "0.0445% [at 42.5 µM]"}, {"compound": "Nc1ccccc1Cl", "activity change, negative = cytotoxicity": "-11.7%"}, {"compound": "OCCSCSCCO", "activity change, negative = cytotoxicity": "1.37%"}, {"compound": "COC(=O)[C@@H](N)CCCN/C(N)=N/[N+](=O)[O-]", "activity change, negative = cytotoxicity": "6.05% [at 42.5 µM]"}, {"compound": "CN/C(=N\\[N+](=O)[O-])NCc1cnc(Cl)s1", "activity change, negative = cytotoxicity": "0.472%"}, {"compound": "Nc1cccc(Cl)c1", "Potency": "inactive"}, {"compound": "CC1(C)C(C=C(Cl)Cl)C1C(=O)OC(C#N)c1cccc(Oc2ccccc2)c1", "note": "(stereo not given)", "Potency": "inactive"}, {"compound": "CCCCC1C(=O)NC(=O)N(C2CCCCC2)C1=O", "note": "(stereo not given)", "activity change, negative = cytotoxicity": "-12.8% [at 42.5 µM]"}, {"compound": "N[C@@H](Cc1ccc(N(CCCl)CCCl)cc1)C(=O)O", "Potency": "inactive"}, {"compound": "Cc1ccc(N)cc1", "Potency": "inactive"}, {"compound": "CCCCCCCCCCCCCN1CC(C)OC(C)C1", "note": "(stereo not given)", "activity change, negative = cytotoxicity": "-12.7%"}, {"compound": "O=C(O)c1cc[c]([Hg][Cl])cc1", "activity change, negative = cytotoxicity": "24.3%"}, {"compound": "CC(C)NC(C)C", "Potency": "inactive"}, {"compound": "CCCCCCCCSC(=O)Oc1cc(Cl)nnc1-c1ccccc1", "activity change, negative = cytotoxicity": "5.48%"}, {"compound": "CCCCCCCCCCCCCCCCCCn1cc[n+](C)c1", "Potency": "30.5 µM (active)"}, {"compound": "C=CCOCC1CO1", "note": "(stereo not given)", "activity change, negative = cytotoxicity": "-2.33%"}, {"compound": "CCCCOC(=O)c1ccccc1C(=O)OCc1ccccc1", "activity change, negative = cytotoxicity": "0.99%"}, {"compound": "O=C(O)C(Cl)Cl", "Potency": "inactive"}]}]}
